Pf growth 48h: P. falciparum growth inhibition at 48 hours (one generation). P. falciparum luciferase growth in erythrocytes, 48 h. Potency, µM (titrated, usually from 28.7 µM), for the others: at the top dose activity change, negative = inhibition, most hits filed as inhibitors. hit rate 5.9% among 310,000. AID 504832; also: potency is read from the fitted curve at half-maximal effect; % is scaled to controls: 0 for no effect and ±100 for the full control effect
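A one-generation exposure of luciferase-tagged malaria parasites in RPMI 1640/Albumax erythrocyte culture, 37 C and 5% CO2. Inhibition is inferred from decreased luminescence after adding detection reagent.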
Pf growth 96h: inhibits malaria parasite growth, 96 h | hit rate 6.9% among 320,000 | P. falciparum luciferase reporter growth, 96 h | Potency, µM (doses to about 28.7 µM), for inactives: at the highest dose activity change, negative = inhibition, usual class: inhibitors; also: potency is read from the fitted curve at half-maximal effect; % is scaled to controls: 0 for no effect and ±100 for the full control effect
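P. falciparum expressing integrated firefly luciferase grown in erythrocytes (2% hematocrit, 0.05% parasitemia final) with compounds for 96 hours at 37 C, 5% CO2. Growth inhibition read as loss of luminescence after adding luciferase detection reagent.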
CHX counter: counter-screen hit for Shiga toxin inhibitors, cycloheximide | cell reporter, cycloheximide protein synthesis inhibition counterscreen | max response, % | hit rate 12% among 300,000; in the data active = max response mostly above about 13%, no sharp cut-off; inactive = mostly below about 14%; also: read at 38.3 µM for the half of the compounds with a filed dose; 0% is about no effect
HCMV inh: blocks human cytomegalovirus replication; HFF cells, HCMV-luciferase reporter, 72 h; active compounds read low; AID 1259415; activity change, negative = inhibition, % at 57.5 µM; hit rate 4.5% among 410,000; in the data active = activity change below about -60%; inconclusive = no clear call, values can overlap the other calls; inactive = above about -39%; also: % is scaled to controls: 0 for no effect and ±100 for the full control effect
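Two-dose cell screen: HFF monolayers treated with compounds and infected with luciferase-expressing HCMV at 1 PFU/cell, 72 h at 37C, then lysed for luciferase measurement.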
Shiga inhibitor: Shiga toxin inhibition. Vero cells, Shiga toxin protein synthesis inhibition reporter. inhibition, % at 38.7 µM. hit rate 9.2% among 290,000. AID 2315; in the data active = inhibition mostly above about 28%, no sharp cut-off; inactive = mostly below about 43%; also: 0% is about no effect
* marks the source's active call; other numbers are inactive results; ! = not confirmed by another sample. The list is not random: actives were taken first. Their share in the collection is about 20%. Unless noted, calls follow the shape of the dose curve; as a rule, active = well fitted inhibition curve with a large enough effect; inconclusive = small, poorly fitted or top-dose-only effect, or another doubt; inactive = no such curve, though single readings can be large or run the other way.

`c1ccc(OCc2nc3ccccc3s2)cc1` gave Pf growth 48h 338%, Pf growth 96h -23%, CHX counter 61*, HCMV inh 80 and Shiga inhibitor 68*.
`Cc1ccc(N(C(C)C(=O)Nc2cc(Cl)ccc2Oc2ccccc2)S(C)(=O)=O)cc1` (stereo not given) gave Pf growth 48h 4.7µM*, Pf growth 96h 7.4µM*, CHX counter 1, HCMV inh 1 and Shiga inhibitor 7.
COCCNC(=O)CN(C(=O)c1ccc(N2CCCC2)nc1)c1ccc(Cl)cc1 was read as Pf growth 48h -18%, Pf growth 96h inconclusive, CHX counter -5, HCMV inh 13 and Shiga inhibitor -6.
`CCc1ccc(NC(=O)CN(C)S(=O)(=O)c2ccc3[nH]c(=O)oc3c2)cc1` gave Pf growth 48h -1%, Pf growth 96h inconclusive, CHX counter -2 and Shiga inhibitor -2.
For O=C1CN(c2ccccc2)C(=S)N1c1ccccc1 the results were Pf growth 48h 2%, Pf growth 96h -20%, CHX counter -1, HCMV inh -11 and Shiga inhibitor -3.
`COc1cccc(CN2C(=O)C(C)N(C(=O)c3c(F)cccc3F)c3ccccc32)c1` (stereo not given) gave Pf growth 48h 9.3µM*, Pf growth 96h 6.6µM*, CHX counter 3, HCMV inh -83* and Shiga inhibitor 17.
`CC(CNC(=O)CCCn1c(=O)c2cccn2c2cccnc21)c1ccccc1` (stereo not given) gave HCMV inh -69*!.
For Cc1ccccc1CNc1ncnc2cc(Cl)ccc12 the results were Pf growth 96h inconclusive, CHX counter -2, HCMV inh inconclusive and Shiga inhibitor -9.
Screening CN(C)CC#CCOC(c1ccccc1)c1ccccc1 returned Pf growth 48h -30%, Pf growth 96h 33%, CHX counter 1, HCMV inh -28 and Shiga inhibitor 5.
Screening CC(=O)c1ccc(NC(=O)c2cccc(NC(=O)c3ccccc3)c2)cc1 returned Pf growth 48h -20%, Pf growth 96h inconclusive, CHX counter 23* and HCMV inh 38.
Screening O=C(O)c1ccccc1C=NNc1ccc([N+](=O)[O-])cn1 returned HCMV inh -23.
Screening CC(=O)Nc1ccc(S(=O)(=O)NCCCN2CCN(Cc3ccccc3)CC2)cc1Cl returned Pf growth 48h 7%, Pf growth 96h 1%, CHX counter -2, HCMV inh 15 and Shiga inhibitor 64.
`O=C(N/N=C/c1cc(Br)cc(Cl)c1O)c1ccc2c(c1)OCO2` gave HCMV inh 1.
Screening CCOC(=O)c1ccc(NC(=O)c2csc3c2CCCC3)cc1 returned HCMV inh -25.
`C=C1CCC2C(C)(C)[C@@H](O)CC[C@@]2(C)[C@@H]1COc1ccc2ccc(=O)oc2c1` (stereo not given in full) gave Pf growth 48h 12µM*, Pf growth 96h 5.2µM*, CHX counter -6, HCMV inh -23 and Shiga inhibitor 2.
Screening Cc1cc(C)c(-c2csc(NC(=O)C3=COCCO3)n2)c(C)c1 returned Pf growth 48h 9.3µM*, Pf growth 96h inconclusive and HCMV inh inconclusive.
For COc1ccc([C@]23Cc4cc(OC)c(OC)cc4C(O2)c2c(cc(C)n(Cc4ccccc4)c2=O)O3)cc1 the results were Pf growth 48h inconclusive, Pf growth 96h 1.5µM*, CHX counter 3 and Shiga inhibitor inactive.
For O=C(c1ccco1)N1CCN(C(=S)Nc2cccc([N+](=O)[O-])c2)CC1 the results were Pf growth 48h 17%, Pf growth 96h 13%, CHX counter -5, HCMV inh -69* and Shiga inhibitor -5.
For Cc1ccc(-c2cc(C(=O)NC3CCCC3)no2)cc1 the results were Pf growth 48h 108%, Pf growth 96h 34%, CHX counter 37*, HCMV inh 55 and Shiga inhibitor 92*.
CCc1cccc(NC2c3ccccc3C(=O)N2c2ccc(C)cn2)c1 (stereo not given) was read as Pf growth 96h inconclusive, CHX counter 41, HCMV inh 53 and Shiga inhibitor 90*.
`O=[N+]([O-])c1cc(S(=O)(=O)NCCCN2CCOCC2)ccc1Cl` gave Pf growth 48h -20%, Pf growth 96h -24%, CHX counter 1, HCMV inh -35 and Shiga inhibitor -7.
`COc1ccccc1NS(=O)(=O)c1cccc(NS(=O)(=O)c2ccc(Cl)c(C(=O)O)c2)c1` gave HCMV inh 62.
`CCOC(=O)c1cnc(SCc2cccc(C)c2)nc1N` gave Pf growth 48h 65%, Pf growth 96h -11%, CHX counter 53*, HCMV inh 60 and Shiga inhibitor 54*.
O=C(Cc1ccccn1)N1CC(=O)N2[C@H](C1)[C@@H](c1ccc(Br)cc1)[C@@H]2CO was read as HCMV inh 63.
Screening CCSc1nc(C)c(C(C)=O)cc1C#N returned Pf growth 96h -32%, CHX counter -3, HCMV inh 23 and Shiga inhibitor -12.
Screening CC(=O)N1CCN(CC(=O)Nc2cc(F)ccc2C)CC1 returned Pf growth 48h -5%, Pf growth 96h inconclusive, CHX counter 5 and HCMV inh 15.
O=C(NCCC1=CCCCC1)c1c(O)nc2sccn2c1=O was read as Pf growth 48h 12µM* and Pf growth 96h inconclusive.
COC(=O)/C(=C/c1ccccc1)NC(=O)c1ccco1 was read as Pf growth 48h -2%, Pf growth 96h -3%, CHX counter -3, HCMV inh 3 and Shiga inhibitor -3.
Screening C=CCc1c(C)nc2c(OC)cccc2c1Cl returned Pf growth 48h 9%, Pf growth 96h inconclusive, CHX counter 14*, HCMV inh -83* and Shiga inhibitor 34.
Screening CCOC(=O)C1=C[C@@H](CC)N(S(=O)(=O)c2ccc([N+](=O)[O-])cc2)[C@H]1c1ccccc1 returned HCMV inh -39.
`COc1cccc(CN(C)Cc2nc(C3CC3)no2)c1` gave Pf growth 48h 75%, Pf growth 96h 12µM*, CHX counter -1, HCMV inh 46 and Shiga inhibitor -1.
Screening O=C1[C@@H]2Cc3c([nH]c4ccccc34)[C@@H](c3ccccc3)N2C(=O)[C@@H]2Cc3c([nH]c4ccccc34)[C@@H](c3ccccc3)N12 returned Pf growth 48h inconclusive, Pf growth 96h 2.6µM*, CHX counter -6 and Shiga inhibitor -18.
For O=C(CSc1ccc2nnc(-c3ccc(Cl)cc3)n2n1)N1CCCc2ccccc21 the results were Pf growth 48h 0%, Pf growth 96h inconclusive, CHX counter 17*, HCMV inh -34 and Shiga inhibitor 24.

Screening results as filed in PubChem BioAssay.
